Measured values reported in PubChem BioAssay AID720526 (National Center for Advancing Translational Sciences (NCATS), 2013).
Results filed as inconclusive are left out. Calls of active or inactive are those of the source. Calls come from the whole dose curve; as a rule, active = well fitted activation curve with a large enough effect; inconclusive = small, poorly fitted or top-dose-only effect; inactive = no such curve, though single readings can be large or run the other way.

Assay: qHTS Assay for NPC1 Promoter Activators: Hit Validation Using Renila Luciferase Read-Out for NPC1; for activity change, positive = activation: % of control where 0% means no effect
Conditions: Huh7 NPC1 promoter-luciferase reporter, luminescence, 24 h; series mostly up to 76.9 µM; activity change, positive = activation: at the top concentration
Source text: Niemann Pick Type C (NPC) is a rare neurodegenerative lipidosis that is characterized by lipid storage in the endosomal/lysosomal system. Treatment modalities for this devastating disease are currently non-existent due to the severe obstacles associated with accessing the central nervous system with proteins or genes. The majority of mutations causing NPC disease are missense mutations that are distributed throughout the length of the NPC1 protein, with the most prevalent being the I1061T allele. Although NPC1 mutant proteins may be functional, they are typically trapped in the ER due to misfolding. […] We have developed and optimized a cell based renilla luciferase reporter assay in 1536 well format for the identification of up-regulators of the mutant Rab9 promoter. This assay presents data on the validation of hits from the primary screen, which used a firefly luciferase read-out. NIH Chemical Genomics Center [NCGC] NIH Molecular Libraries Probe Production centers Network [MLPCN] MLPCN Grant: MH089375 Assay Submitter (PI): Yiannis A. Ioannou
Huh7 cells stably expressing NPC promoter-luciferase will be seeded at 1,500 cells/well in 5 uL in 1,536-well white opaque plates with 23 nL/well of compound in DMSO solution. The assay plates will be incubated at 37 deg C for 24 hours, after which 3 uL/well BriteLite plus luciferase detection reagent mixture (Perkin Elmer) will be added. Luminescence signal will be measured in a ViewLux plate reader (Perkin Elmer) after a 10 minute incubation at the room temperature.
Potency is the fitted concentration of half-maximal effect.

Compound	activity change, positive = activation	Potency
O=C(CCS(=O)(=O)c1ccccc1)Nc1ccc(-c2nc3ccccc3s2)cc1	1.69% (inactive)	
Cc1nc(-c2ccccn2)sc1C(=O)Nc1ccc(F)cc1F	-4.57% (inactive)	
O=C(NCCSCc1c(F)cccc1Cl)c1ccc(CN2CCOCC2)cc1	-51.3% (inactive)	
CC(=O)c1c(C)[nH]c(C(=O)Nc2cccc(S(=O)(=O)N(C)C)c2)c1C		23.2 µM (active)
O=C(O)C1=CC[C@@H](c2ccc(Cl)cc2)N(S(=O)(=O)c2ccc(Cl)cc2)[C@H]1c1ccccc1		14.6 µM (active)
CC1=C(C(=O)OC2CCCC(C)C2)C(c2ccccc2)NC(=O)N1 (stereo not given)	-33.8% (inactive)	
O=C(NC(=S)Nc1ccc(CN2CCCCC2)cc1)c1cc2ccccc2o1	-40.3% (inactive)	
COc1ccccc1N(C(=O)c1snc(C(N)=O)c1N)C(C(=O)NC1CCCCC1)c1cccc(OC)c1OC (stereo not given)		11.6 µM (active)
COCCNC(=O)CN1C(=O)NC(c2ccccc2)(c2ccccc2)C1=O	3.54% (inactive)	
NC(=O)C(=O)NN=C1C2CC3CC(C2)CC1C3	-9.92% (inactive)	
CCOCC(=O)Nc1c(C(=O)Nc2ccc3c(c2)OCCO3)oc2ccccc12	-45.9% (inactive)	
CN(C)/C=N/c1c(C#N)cnn1-c1nc2ccccc2s1	-0.131% (inactive)	
CCN(CC)S(=O)(=O)c1ccc(NCc2ccccn2)nc1	-15.6% (inactive)	
Cc1ccc(C(=O)Nc2nnc(S(=O)(=O)N3CCOCC3)s2)cc1	4.97% (inactive)	
COc1ccccc1CNC(=O)COc1ccc(C)cc1	8.49% (inactive)	
Cc1ccc(S(=O)(=O)/N=C2\C=C(Nc3cccc(C(=O)O)c3)C(=O)c3ccccc32)cc1	-88% (inactive)	
COc1ccc(NC(=O)CN(C)C(=O)c2ccc(=O)[nH]c2)cc1	-7.94% (inactive)	
CCN(C(=O)COC(=O)c1ccc(C=O)cc1)c1c(N)n(Cc2ccccc2)c(=O)[nH]c1=O	2.21% (inactive)	
COC(=O)Nc1nc2ccc(Br)cc2s1	17.5% (inactive)	
CC(=O)NC(CCCN1C(=O)c2ccccc2C1=O)c1nnn(C)n1 (stereo not given)	-17.1% (inactive)	

Compound	activity change, positive = activation	Potency
COCc1cc(C)nc(N/N=C/c2ccc(-c3ccc(Cl)cc3[N+](=O)[O-])o2)c1C#N	14.9% (inactive)	
COC(=O)c1ccccc1S(=O)(=O)NNC(=O)Nc1ccccc1	-8.36% (inactive)	
COc1cccc(C(C(=O)NC2CCCC2)N(CCC(C)C)C(=O)CCC(=O)Nc2cc(C)on2)c1 (stereo not given)	22% (inactive)	
COC(=O)c1sccc1NC(=S)OC	5.09% (inactive)	
CCOC(=O)CSc1nc2cc(C)ccc2cc1C#N	-34.8% (inactive)	
Cc1ccc(NC(=O)COC(=O)C2C3CC4OC(=O)C2C4C3)cc1Cl (stereo not given)	-9.24% (inactive)	
O=C(Nc1nc2ccc(F)cc2s1)c1ccc(N2CCCC2=O)cc1	-20.4% (inactive)	
O=C(CSc1nnc(Cc2cc(=O)[nH]c(=O)[nH]2)n1-c1ccc(Cl)cc1)NC1CCCC1	-6.19% (inactive)	
Cc1ccc(C)c(Nc2cc(C)nc3ncnn23)c1	-15.2% (inactive)	
COc1ccc(-c2csc(Nc3ncccn3)n2)cc1C	5.9% (inactive)	
NC(=O)C1(NC(=O)[C@@H]2CC3(CC(c4cccc(NC(=O)[C@@H]5CCC(=O)N5)c4)=NO3)CN2C(=O)c2ccccc2)CC1 (stereo not given in full)	-9.26% (inactive)	
COc1ccc2oc(=O)c(C(=O)NC(C)c3ccccc3)cc2c1 (stereo not given)	-2.14% (inactive)	
O=C(Nc1ccc(-c2nc3cccnc3s2)cc1)c1ccc(Cl)nc1	1.87% (inactive)	
O=C(C1COc2ccccc2O1)N1CCN(S(=O)(=O)c2ccccc2)CC1 (stereo not given)	-1.33% (inactive)	
CCCc1cc(C(=O)Nc2ccccc2SC)no1	-2.99% (inactive)	
CCCCc1cc(=O)oc2cc(OCC(=O)N3CCOCC3)ccc12	7.43% (inactive)	
COc1ccccc1NC(=S)NCc1ccc(Cl)cc1	5.09% (inactive)	
Cc1nc(SCC(=O)NC(=O)NC(C)(C)C)nc(C)c1C	-0.535% (inactive)	
Cc1csc(NC(=O)CSc2nnc(-c3ccncc3)o2)n1	-30.8% (inactive)	
O=C(CCN1C(=O)c2ccccc2C1=O)Nc1ccc(-c2nc3ccccc3s2)cc1	-38% (inactive)	
